Here are results for 26 molecules from PubChem BioAssay (Tox21).

The structures appear in SMILES notation. A number with no mark means an inactive call. Records with an inconclusive call do not appear. Activity calls are given as the source filed them. Unless noted, calls follow the shape of the full dose curve.

The nature of experiment [1]: qHTS assay to identify small molecule agonists of the sonic hedgehog signaling (Shh) pathway (AID 1259368).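 Also: NIH/3T3-derived 3T3Gli1-Luc cells carrying a stable Gli1-driven firefly luciferase reporter; series mostly up to about 92 µM; nearly all actives have a fitted effect of over 15% in size.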 Put shortly: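 Luminescence was read after 30 min at room temperature with luciferase reagent. Before that, 3T3Gli1-Luc cells (NIH/3T3 clone, stable Gli1-Luc reporter; 2,000/well) were exposed to compounds for 24 hr at 37C, 5% CO2, compounds being added 4 hr post-plating.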
(In general: qHTS replaces the single test concentration by a dilution series.)

Experiment [2] in a line: qHTS assay to identify small molecule antagonists of the sonic hedgehog signaling (Shh) pathway (AID 1259369). Also: nearly all actives have a fitted effect of over 45% in size. Also: potency is read from the fitted curve at half-maximal effect. An outline of the steps: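 Antagonist mode: compound added to 3T3 Gli1-Luc cells followed by conditioned-medium stimulation, 24 h at 37 C, 5% CO2. Inhibition taken as loss of Gli1-driven luciferase luminescence.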
Experiment [3] can be described thus: qHTS assay to identify small molecule agonists of the androgen receptor (AR) signaling pathway in the presence of an antagonist - cell viability counter screen (AID 1259379; active = well fitted curve in the direction sought with a large enough effect in the repeat runs; an effect the other way counts as inactive or inconclusive; also: nearly all actives have a fitted effect of over 25% in size; also: potency is read from the fitted curve at half-maximal effect;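 as to activity change, negative = cytotoxicity: MDA-kb2 human breast cancer cells carrying an MMTV luciferase reporter; series mostly up to about 92 µM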). An outline of the steps:
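Cytotoxicity counter-screen run in the same wells as the nilutamide-challenged (3.0 µM final) AR agonist assay in MDA-kb2 cells. Compounds tested at 15 concentrations for 16 h, 37 °C without CO2; CellTiter-Fluor fluorescence read.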

Experiment [4] in a line: qHTS assay to identify small molecule agonists of the estrogen receptor beta (ER-beta) signaling pathway - cell viability counter screen (AID 1259380; active = well fitted curve in the direction sought with a large enough effect in the repeat runs; an effect the other way counts as inactive or inconclusive; also: nearly all actives have a fitted effect of over 30% in size). Put shortly:
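Cell viability counter screen: CellTiter-Glo luminescence (30 min, room temperature) measured in the same wells as the beta-lactamase readout, after 16 hr compound exposure at 37C of ER-beta-bla HEK293T cells in 2% charcoal-stripped FBS medium.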

A short description of experiment [5]: qHTS assay to identify small molecule antagonists of the estrogen receptor beta (ER-beta) signaling pathway - cell viability counter screen (AID 1259382; active = well fitted curve in the direction sought with a large enough effect in the repeat runs; an effect the other way counts as inactive or inconclusive;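 also: HEK293T cells carrying ER-beta-UAS-bla reporter stimulated with estradiol; series mostly up to about 92 µM; nearly all actives have a fitted effect of over 55% in size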). Put shortly:
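Cytotoxicity was measured in the same wells by CellTiter-Glo luminescence after 30 min at room temperature. Cells were ER-beta-bla HEK293T in charcoal-stripped serum, given compound together with 1 nM E2 and incubated 16 h at 37C.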

In experiment [6] the target is Estrogen receptor (Homo sapiens) (UniProt P03372). Kind of experiment: qHTS assay to identify small molecule agonists of the estrogen receptor alpha (ER-alpha) signaling pathway in the presence of an antagonist (AID 1259383). Also: top concentration of the series differs between compounds; nearly all actives have a fitted effect of over 15% in size. An outline of the steps: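 Agonist-mode confirmation run in the presence of 10.0nM (final) ICI-182,780 antagonist. The reporter was ERE-driven luciferase in VM7Luc4E2 cells, grown in charcoal-stripped serum. Cells were exposed to 15-concentration compound series for 22hr, then ONE-Glo luminescence was read.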

Experiment [7] can be described thus: qHTS assay to identify small molecule agonists or antagonists of the thyroid stimulating hormone receptor (TSHR) signaling pathway - wild type cell line counter screen (AID 1259384). An outline of the steps: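 Wild-type Hek293 cells, 800/well, 18 h at 37C, then compound with Ro20-1724 for 30 min RT. cAMP by HTRF (cAMP-d2/anti-cAMP cryptate), 1 h RT, fluorescence read. 15 concentrations, triplicates.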

The target in experiment [8] is Androgen receptor (Homo sapiens) (UniProt P10275). Kind of experiment: qHTS assay to identify small molecule agonists of the androgen receptor (AR) signaling pathway in the presence of an antagonist (AID 1259381). Also: nearly all actives have a fitted effect of over 15% in size. Also: potency is read from the fitted curve at half-maximal effect. Put shortly: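 Agonist-mode confirmation run against 3.0 uM final nilutamide: compounds titrated at 15 concentrations onto MDA-kb2 MMTV-luciferase reporter cells. Luminescence measured with ONE-Glo following 16 hr incubation, 37C, 0% CO2.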
% is scaled to controls: 0 for no effect and ±100 for the full control effect.

Sequence of Estrogen receptor (Homo sapiens) (P03372 whole entry, looked up): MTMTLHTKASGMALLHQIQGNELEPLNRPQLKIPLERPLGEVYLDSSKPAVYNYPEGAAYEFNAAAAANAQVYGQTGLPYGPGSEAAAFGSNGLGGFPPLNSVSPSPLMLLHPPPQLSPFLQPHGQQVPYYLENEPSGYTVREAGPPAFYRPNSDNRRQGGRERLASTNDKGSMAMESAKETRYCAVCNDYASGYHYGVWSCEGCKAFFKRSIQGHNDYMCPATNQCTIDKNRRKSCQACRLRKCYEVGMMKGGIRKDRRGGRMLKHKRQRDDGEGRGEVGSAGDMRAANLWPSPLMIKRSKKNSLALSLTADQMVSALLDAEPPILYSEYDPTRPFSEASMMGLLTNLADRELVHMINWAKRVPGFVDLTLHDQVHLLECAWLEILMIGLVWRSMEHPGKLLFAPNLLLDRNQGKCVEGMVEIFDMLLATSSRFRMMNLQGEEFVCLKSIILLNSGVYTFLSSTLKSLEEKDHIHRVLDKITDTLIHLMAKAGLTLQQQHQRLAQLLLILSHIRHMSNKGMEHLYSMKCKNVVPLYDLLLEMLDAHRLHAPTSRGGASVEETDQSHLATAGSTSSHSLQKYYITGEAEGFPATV
Sequence of Androgen receptor (Homo sapiens) (P10275 whole entry, looked up): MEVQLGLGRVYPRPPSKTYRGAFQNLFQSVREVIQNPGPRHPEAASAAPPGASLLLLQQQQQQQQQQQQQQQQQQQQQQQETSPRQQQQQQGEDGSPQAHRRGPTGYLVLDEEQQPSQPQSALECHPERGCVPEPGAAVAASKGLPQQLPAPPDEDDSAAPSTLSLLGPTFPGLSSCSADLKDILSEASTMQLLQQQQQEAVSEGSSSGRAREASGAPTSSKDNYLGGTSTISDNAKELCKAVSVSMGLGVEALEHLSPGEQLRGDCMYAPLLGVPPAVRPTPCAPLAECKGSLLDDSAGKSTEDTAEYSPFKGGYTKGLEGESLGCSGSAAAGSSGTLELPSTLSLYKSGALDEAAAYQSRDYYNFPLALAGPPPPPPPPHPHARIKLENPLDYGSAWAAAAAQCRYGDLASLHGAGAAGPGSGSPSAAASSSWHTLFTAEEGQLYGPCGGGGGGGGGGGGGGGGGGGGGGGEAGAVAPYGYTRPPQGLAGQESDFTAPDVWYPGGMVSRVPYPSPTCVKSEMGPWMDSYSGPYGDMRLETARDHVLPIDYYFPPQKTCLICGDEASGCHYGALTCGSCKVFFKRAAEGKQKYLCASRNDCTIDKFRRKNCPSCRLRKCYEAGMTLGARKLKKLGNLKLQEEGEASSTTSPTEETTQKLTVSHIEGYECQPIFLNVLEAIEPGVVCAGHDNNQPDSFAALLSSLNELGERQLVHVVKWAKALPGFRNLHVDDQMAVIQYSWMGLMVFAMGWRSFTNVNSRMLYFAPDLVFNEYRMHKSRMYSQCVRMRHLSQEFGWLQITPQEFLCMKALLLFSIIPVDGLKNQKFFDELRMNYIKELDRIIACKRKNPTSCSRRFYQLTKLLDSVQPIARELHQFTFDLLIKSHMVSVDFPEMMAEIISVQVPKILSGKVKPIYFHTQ

Turning to `CC(C)(C)c1n[nH]c(=S)n(N)c1=O`, the outcome in experiment [1], in experiment [5], in experiment [6] and in experiment [7] was inactive. Also, the Potency result in experiment [2], in experiment [3] and in experiment [4] was “inactive” in each case.

For the molecule `COCCOC(=O)C1=C(C)NC(C)=C(C(=O)OC(C)C)C1c1cccc([N+](=O)[O-])c1` (stereo unspecified), the outcome in experiment [1], in experiment [5] and in experiment [6] was inactive. In addition, the Potency result in experiment [2], in experiment [3] and in experiment [4] was “inactive” each time.

As to `Cc1ccc(C=O)cc1C`, the result in experiment [1] and in experiment [5] was inactive. In addition, the Potency result in experiment [2], in experiment [3] and in experiment [4] was “inactive” throughout.

Consider `CC1=CCC(C(C)C)=CC1`, for which the molecule was called inactive in experiment [1], in experiment [5] and in experiment [6]. Also, the Potency result in experiment [2], in experiment [3] and in experiment [4] was “inactive” in each case.

For `COC(=O)[C@@H]1[C@H]2C[C@H]3c4[nH]c5ccccc5c4CCN3C[C@@H]2CC[C@@H]1O`, the molecule was classed as inactive in experiment [1], in experiment [5] and in experiment [6]. Moreover, the Potency result in experiment [2], in experiment [3] and in experiment [4] was “inactive” throughout.

In the case of `C=C(C)C(=O)OCCN(CC)CC`, the result in experiment [1] and in experiment [5] was inactive. In addition, the Potency entry in experiment [2], in experiment [3] and in experiment [8] was “inactive” each time.

Turning to `Cc1[nH]cnc1-c1ccc(Cl)cc1`, the outcome in experiment [1], in experiment [5] and in experiment [6] was inactive. In addition, the Potency result in experiment [2], in experiment [3] and in experiment [8] was “inactive” throughout.

Turning to `CC(C(=O)O)c1ccc2c(c1)CC(=O)c1ccccc1S2` (stereo unspecified), the molecule was called inactive in experiment [1], in experiment [5], in experiment [6] and in experiment [7]. The Potency result in experiment [2], in experiment [3] and in experiment [8] was “inactive” throughout.

Turning to `CN(CCOc1ccc(NS(C)(=O)=O)cc1)CCc1ccc(NS(C)(=O)=O)cc1`, the result in experiment [1], in experiment [5], in experiment [6] and in experiment [7] was inactive. For the same molecule, the Potency result in experiment [2], in experiment [3] and in experiment [4] was “inactive” in each case.

With `COc1ccc2nc(SCc3ncc(C)c(OC)c3C)[nH]c2c1`, the result in experiment [1], in experiment [5], in experiment [6] and in experiment [7] was inactive. Besides, the Potency result in experiment [2], in experiment [3] and in experiment [8] was “inactive” throughout.

With `COc1ccc2c(c1)C(=O)N(CCc1ccc(S(=O)(=O)NC(=O)NC3CCCCC3)cc1)C(=O)C2(C)C`, the molecule was called inactive in experiment [1], in experiment [5], in experiment [6] and in experiment [7]. For the same molecule, the Potency entry in experiment [2] and in experiment [3] was “inactive” throughout. Also, the Potency in experiment [8] is 21.1 µM (active).

Turning to `Cc1ccccc1N=O`, the outcome in experiment [1], in experiment [5] and in experiment [7] was inactive. Also, the Potency result in experiment [2], in experiment [3] and in experiment [4] was “inactive” each time.

Consider `C=C(C)C(=O)OCCNC(C)(C)C`, for which the result in experiment [1], in experiment [5] and in experiment [7] was inactive. The Potency entry in experiment [2], in experiment [3] and in experiment [4] was “inactive” throughout.

For the molecule `CO[C@@H]1[C@@H](OC(N)=O)[C@@H](O)[C@H](Oc2ccc3c(O)c(NC(=O)c4ccc(O)c(CC=C(C)C)c4)c(=O)oc3c2C)OC1(C)C`, the result in experiment [1], in experiment [5] and in experiment [7] was inactive. Also, the Potency entry in experiment [2], in experiment [3] and in experiment [4] was “inactive” in each case.

`Cc1ccccc1C(=O)Nc1ccc(C(=O)N2CCCC(N(C)C)c3ccccc32)cc1` (stereo unspecified): the call in experiment [1] and in experiment [5] was inactive. Also, in experiment [2], the Potency is 15 µM (active). For the same molecule, in experiment [3], the Potency entry was “inactive”.

With `COc1cc(C(=S)N2CCOCC2)cc(OC)c1OC`, the molecule was classed as inactive in experiment [1] and in experiment [5]. The Potency result in experiment [2] and in experiment [3] was “inactive” throughout.

For `Cc1cc2cc3c(C)cc(=O)oc3c(C)c2o1`, the call in experiment [1], in experiment [5], in experiment [6] and in experiment [7] was inactive. The Potency result in experiment [2], in experiment [3] and in experiment [4] was “inactive” each time.

For the molecule `Cc1cccc(OCC(O)CNC(C)(C)C)c1C` (stereo unspecified), the call in experiment [1], in experiment [5] and in experiment [7] was inactive. Further, the Potency result in experiment [2], in experiment [3] and in experiment [8] was “inactive” in each case.

With `N[C@@H](CCC(=O)N[C@@H](CS)C(=O)NCC(=O)O)C(=O)O`, in experiment [1], the activity change is -0.793% [at 18.9 µM]. Moreover, the activity change, negative = inhibition in experiment [2] was 20% [at 19 µM]. Besides, the values for the activity change, negative = cytotoxicity in experiment [3], in experiment [4] and in experiment [5] were -2.43% [at 19 µM], 8.98% [at 19 µM] and 1.29% [at 19 µM], respectively. Further, the cAMP activity change in experiment [7] was 2.89% [at 18.9 µM].

Turning to `Cc1cc(NC(=O)C2=C(O)c3ccccc3S(=O)(=O)N2C)no1`, the call in experiment [1], in experiment [5] and in experiment [7] was inactive. Further, the Potency result in experiment [2], in experiment [3] and in experiment [4] was “inactive” throughout.

With `CCCCCCN`, the molecule was called inactive in experiment [1], in experiment [5], in experiment [6] and in experiment [7]. The Potency in experiment [2] is 61.1 µM (active). In addition, the Potency result in experiment [3] and in experiment [4] was “inactive” throughout.

As for `Cc1cccc(C)c1OCC(C)N` (stereo unspecified), the molecule was called inactive in experiment [1], in experiment [5] and in experiment [7]. Further, the Potency entry in experiment [2], in experiment [3] and in experiment [4] was “inactive” each time.

Turning to `CCOC(=O)c1ccc(OC(=O)CCCCCN=C(N)N)cc1`, the result in experiment [1] and in experiment [5] was inactive. Moreover, the Potency result in experiment [2] and in experiment [3] was “inactive” throughout.

For the molecule `CC1COc2ccccc2N1` (stereo unspecified), the molecule was classed as inactive in experiment [1], in experiment [5] and in experiment [7]. Besides, the Potency entry in experiment [2], in experiment [3] and in experiment [4] was “inactive” each time.

With `Nc1ccc([N+](=O)[O-])c(N)c1`, the call in experiment [1], in experiment [5] and in experiment [7] was inactive. Also, the Potency result in experiment [2] and in experiment [4] was “inactive” each time. The Potency in experiment [3] is 29.9 µM (active).

Consider `CN1C(C)(C)CCCC1(C)C`, for which the molecule was called inactive in experiment [1], in experiment [5], in experiment [6] and in experiment [7]. The Potency entry in experiment [2], in experiment [3] and in experiment [4] was “inactive” each time.
